Screening data deposited in PubChem BioAssay by National Center for Advancing Translational Sciences (NCATS).
An excerpt weighted towards active compounds, which were near 19% of everything screened.
DT40 TDP1 no CPT – qHTS for Inhibitors of human tyrosyl-DNA phosphodiesterase 1 (TDP1): qHTS in cells in absence of CPT | Potency, µM (top dose mostly 46.2 µM), inactives show at the top dose activity change, negative = growth inhibition, usual class: inhibitors | DT40 Tdp1-/- hTDP1 cells, no CPT, ATP luminescence, 48 h | 15% of 420,000 active; further: potency means the concentration at half of the fitted maximal effect; on the % scale 0 is the no-effect control and ±100 the full control effect; nearly all actives have a fitted effect of over 55% in size
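Chicken DT40 Tdp1-/- cells complemented with human TDP1, screened without camptothecin (DMSO vehicle only), 400 cells/well. Compounds pin-transferred, cells incubated at 37 °C for at least 48 hr. Growth read as ATP-dependent luminescence (CellTiter-Glo, 30 min at RT).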
BCR signal inh – chronic active BCR signaling inhibition | 0.05% of 340,000 active | Potency, µM (titrated, usually from 46.1 µM), for inactives: top-dose activity change, negative = inhibition, usual class: inhibitors | ABC-DLBCL IkBa-CBG/CBR reporter, luminescence ratio, 4 h | AID 493014; active means well fitted inhibition curve with a large enough effect in the signal ratio, with a control signal flat, not every such curve was filed as active; inconclusive means small, poorly fitted or top-dose-only effect, or effect the other way, or a change in a side signal; the % refers to the signal ratio;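 further: potency means the concentration at half of the fitted maximal effect; plate controls were basal doxycycline-induced cells for no effect and cells given 10 µM MG132 for full effect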
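TMD8 ABC-DLBCL cells carrying doxycycline-inducible green luciferase fused to IkappaBalpha plus unfused red luciferase were exposed to compounds (up to 46 uM) for 4 hrs at 37C. Activity came from the overlap-corrected green/red luminescence ratio.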
IL-1B inflam inh – blocks inflammasome-driven IL-1 beta release. THP-1 LPS/ATP IL-1B secretion, AlphaLISA, 16 h; active compounds read low. activity change, % at 57.5 µM. 4.7% of 360,000 active. AID 743279; in the data active means activity change below about -50%; inconclusive means mostly about -30% to -49%; further: on the % scale 0 is the no-effect control and ±100 the full control effect
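THP-1 cells pretreated 1 hr with compounds (up to 57.5 uM final), then stimulated with LPS (250 ng/mL final) plus ATP (1.25 mM final); secreted IL-1B measured by AlphaLISA after 16 hr, decreased signal indicating inhibition.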
TDP1 cell CPT – DT40-hTDP1 cell growth loss with CPT. AID 686979. chicken DT40 Tdp1-/-;hTDP1 cells + 20 nM CPT, ATP luminescence, 48 h. 12% of 420,000 active. Potency, µM (doses to about 46.2 µM), without a hit: at the top dose activity change, negative = growth inhibition, actives largely listed as inhibitors; further: potency means the concentration at half of the fitted maximal effect; on the % scale 0 is the no-effect control and ±100 the full control effect; nearly all actives have a fitted effect of over 55% in size
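Chicken DT40 Tdp1-/- cells complemented with human TDP1, 400 cells/well, exposed to compounds plus 20 nM camptothecin for at least 48 h at 37 C; viability read as ATP content by CellTiter-Glo luminescence.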
MCF10A rereplic – induces DNA re-replication in MCF 10a normal breast cells; MCF 10A DNA re-replication, Hoechst nuclear intensity, 48 h; Potency, µM (top dose mostly 46.1 µM), for inactives: at the top dose activity, positive = re-replication, most hits filed as activators; 2.9% of 350,000 active; AID 624296; further: potency means the concentration at half of the fitted maximal effect; % of control where 0% means no effect; nearly all actives have a fitted effect of over 50% in size
SW480 rereplic – DNA re-replication induction in SW480 cells; 1.8% of 340,000 active; SW480 DNA re-replication, Hoechst DNA content imaging, 48 h; Potency, µM (titrated, usually from 46.1 µM), for inactives: at the highest dose re-replication activation, usual class: activators; further: potency means the concentration at half of the fitted maximal effect; % of control where 0% means no effect; nearly all actives have a fitted effect of over 55% in size
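Compounds, transferred as 23 nL by pin tool, were incubated with cells for 48 hr; DNA content per nucleus was then quantified by Hoechst staining and fluorescence plate imaging.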
Starred values were filed as active, the others as inactive; ? = inconclusive; / = not tested or not shown; [ ] = dose if it differs, or a comment. Unless noted, the call rests on the fitted dose curve; in most records, active means well fitted curve in the direction sought with a large enough effect; inconclusive means small, poorly fitted or top-dose-only effect, or another doubt; inactive means no such curve, though single readings can be large; an effect the other way counts as inactive or inconclusive.

SMILES	DT40 TDP1 no CPT	BCR signal inh	IL-1B inflam inh	TDP1 cell CPT	MCF10A rereplic	SW480 rereplic
CC(=O)Oc1ccc(N(C(C)=O)S(=O)(=O)c2cccs2)c2ccccc12	?	?	154	12µM*	?	?
COc1ccc(-c2[nH]c(-c3ccccc3)nc2SCC(=O)Nc2nccs2)cc1	23µM*	?	-14	18µM*	1%	?
CN(C)/C=C/c1c([N+](=O)[O-])c2ccc(O)cc2n1-c1ccccc1	?	?	-86*	-19%	?	?
COc1ccccc1C(=O)N1c2ncnn2C2(CCCCC2)[C@@H]2CCCC[C@@H]21	-18%	/	/	-12%	/	/
CCOC(=O)C1=CN(Cc2ccco2)S(=O)(=O)NC1c1ccc(F)c(Cl)c1 (centres undefined)	-9%	9%	-1	-28%	-9%	-49%
O=C(Nc1nc(-c2cccc([N+](=O)[O-])c2)cs1)C(c1ccccc1)c1ccccc1	?	?	-72*	?	?	2%[9.22 µM]
COCc1ccc(CN2CCOc3c(O)cc(-c4cc(C)c5ccc(F)cc5n4)cc3C2)o1	?	/	/	-1%[9.04 µM]	/	/
COC(=O)c1ccc(/C=C2\Oc3ccccc3NC2=O)cc1	3%	?	-53*	-13%	6.5µM*	?
O=S(=O)(c1ccccc1)c1nc(-c2ccco2)oc1N1CCOCC1	-14%	-5%	16	-11%	5%	-2%
Cc1ccc(S(=O)(=O)Nc2ccccc2OC(C(=O)OC(C)(C)C)C(=O)OC(C)(C)C)cc1	16µM*	/	39	15µM*	/	/
CCCC(C)NC(=O)COc1ccc(Sc2ccc(OCC(=O)NC(C)CCC)cc2)cc1 (centres undefined)	12µM*	6%	-1	8.2µM*	18%	2%
CCNC(=S)N1CCN(c2nc(-c3cccc(OC)c3)cs2)CC1	15µM*	-1%	5	10µM*	?	6%
CCC1CN(CC(=O)N(C)Cc2nc3ccccc3[nH]2)Cc2cc(OC)ccc2O1 (centres undefined)	-19%	/	/	-10%[9.04 µM]	/	/
CCOC(=O)c1ccc(NC(=O)N2CCN(c3ccccn3)CC2)cc1	-25%	-9%	3	0%	0%	2%
Cc1cc(C)cc(NC(=O)CSc2nnc(CNC(=O)c3ccco3)n2C)c1	29µM*	-1%	11	?	-5%	-6%
O=C(NCc1ccccn1)C1CCN(S(=O)(=O)c2cc(Cl)ccc2Cl)CC1	-11%	0%	3	3%	-3%	-13%
Fc1ccc(C2=CSC3=NCCN23)cc1	-11%	-3%	16	8%	-3%	4%
Cc1ccc2cc(C#N)c(N3CCCN(S(=O)(=O)c4ccccc4)CC3)nc2c1	26µM*	5%	35	?	250%[0.0737 µM]	?
O=C(Nc1ccc2c(c1)OCCO2)c1ccccc1	-25%	?	-25	-27%	0%	-3%
O=C(CSc1nnc(-c2ccc(F)cc2)c2ccccc12)Nc1ccccc1Cl	3%	?	-8	10%	?	1%
CCN(C(=O)CSc1ccc(S(=O)(=O)N2CCOCC2)cn1)c1ccccc1	16µM*	-13%	-21	?	-4%	-5%
COc1ccc(C2=Nn3c(nnc3-c3ccncc3)SC2)cc1	?	-11%	12	?	17%	?
CCCN1CCc2c(sc3nc(SC)n(-c4ccccc4)c(=O)c23)C1	5.8µM*	?	?	6.5µM*	18µM*	?
COC(=O)c1cccc(OCCCN2CCC(C(O)(c3ccccc3)c3ccccc3)CC2)c1	?	/	0	?	/	/
COc1ccc(CC(N)c2csc(Nc3cnccn3)n2)cc1 (centres undefined)	?	/	-4	?	/	/
SMILES	DT40 TDP1 no CPT	BCR signal inh	IL-1B inflam inh	TDP1 cell CPT	MCF10A rereplic	SW480 rereplic
O=C(N[C@@H]1C/C=C\C[C@@H](CC(=O)N(CCO)Cc2ccccc2)C(=O)NC[C@H](c2ccccc2)OC1=O)OCC1c2ccccc2-c2ccccc21	7.3µM*	?	-6	2.6µM*	?	?
CCOC(=O)C1(Cc2cccc(Cl)c2)CCCN(C(=O)c2ccnn2C)C1 (centres undefined)	?	7%	5	15µM*	11%	2%
CCC(CC)C(=O)NN(C(=O)c1ccncc1)C1CC(=O)N(c2ccccc2)C1=O (centres undefined)	0%	-7%	30	7%	6%	-5%
CCN1CCN(c2cc(C)c3cc(NC(=S)NCCCOC)ccc3n2)CC1	2%	-1%	-10	?	?	-15%
COc1ccc(C2CCCCC2SCC(=O)O)cc1OC (centres undefined)	-5%	/	-1	-7%	/	/
Cc1ccc(C(=O)NCCN2CCOCC2)cc1	7%	0%	8	-1%	15%	-2%
CC(C)(CO)NCc1cccs1	?	?	7	-7%	1%	1.3µM*
Cc1cccc(-n2nc(C(=O)c3ccco3)cc(-c3nc4ccccc4[nH]3)c2=N)c1	8.2µM*	?	-12	16µM*	-2%	2%
CCN(CC)CCN(C(=O)CCS(=O)(=O)c1ccccc1)c1nc2c(C)cc(C)cc2s1	7.3µM*	11%	-90*	16µM*	?	?
Cc1cc2nc3n(c2cc1C)CCCN3	?	0%	20	5%	17%	0%
O=C(NNC(=O)c1ccc(SCC2CCCO2)c([N+](=O)[O-])c1)c1ccc(F)cc1 (centres undefined)	20µM*	-1%	-7	?	-8%	-3%
COc1ccc(OC)c(NC(=O)Cc2coc3cc(C)cc(C)c23)c1	?	-24%	3	?	13%	2%
O=C(O)Cc1coc2ccc3ccccc3c12	-23%	-3%	-7	-1%	-28%	0%
CC(=O)c1cccc(NS(=O)(=O)c2ccc3[nH]c4c(c3c2)CCCCC4)c1	16µM*	/	/	21µM*	/	/
